Laboratory results reported in PubChem BioAssay (NCATS).
Records with an inconclusive call do not appear. Where a call stands in place of a potency, no number is given. Active and inactive are the calls of the source. The call rests on the fitted dose curve; in most records, active means well fitted curve in the direction sought with a large enough effect; inconclusive means small, poorly fitted or top-dose-only effect, or another doubt; inactive means no such curve, though single readings can be large; an effect the other way counts as inactive or inconclusive.

Experiments:
[1] = biological target: Metallo-beta-lactamase type 2 (Klebsiella pneumoniae) (UniProt C7C422); assay: qHTS to identify inhibitors of the New Delhi Metallo-beta-lactamase (NDM): assay validation screen against the NCATS LOPAC Collection (AID 1794843); further: potency means the concentration at half of the fitted maximal effect
Sequence of Metallo-beta-lactamase type 2 (Klebsiella pneumoniae) (C7C422 whole entry, looked up): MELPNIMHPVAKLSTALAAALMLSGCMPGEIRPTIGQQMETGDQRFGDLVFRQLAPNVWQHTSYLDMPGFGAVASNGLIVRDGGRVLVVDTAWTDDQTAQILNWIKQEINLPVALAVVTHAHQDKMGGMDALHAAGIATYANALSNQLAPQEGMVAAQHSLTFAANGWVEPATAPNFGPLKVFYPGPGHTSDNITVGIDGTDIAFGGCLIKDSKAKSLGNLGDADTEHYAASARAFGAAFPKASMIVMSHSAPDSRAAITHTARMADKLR
Summary of the method: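 NDM-1 at 2 nM final in 50 mM HEPES pH 7.0 with 1 uM ZnSO4 and 0.01% Tween20 was preincubated with library compounds in DMSO. Nitrocefin (50 uM stock) was then added, and absorbance at 485 nm was read at the kinetic plateau.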

[2] = biological target: Glutathione peroxidase 1 (Homo sapiens) (UniProt P07203); assay: Primary qHTS Assay for Inhibitors of Recombinant Selenoprotein Glutathione Peroxidase 1 (GPX1) (AID 1845191); further: nearly all actives have a fitted effect of over 65% in size; further: potency means the concentration at half of the fitted maximal effect
Sequence of Glutathione peroxidase 1 (Homo sapiens) (P07203 whole entry, looked up): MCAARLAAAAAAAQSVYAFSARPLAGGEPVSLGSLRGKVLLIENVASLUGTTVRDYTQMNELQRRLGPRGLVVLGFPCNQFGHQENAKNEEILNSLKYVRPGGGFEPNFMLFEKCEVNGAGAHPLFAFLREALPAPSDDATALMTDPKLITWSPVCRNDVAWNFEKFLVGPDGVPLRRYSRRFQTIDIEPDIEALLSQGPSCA
Summary of the method: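 Recombinant GPX1 (10 nM final) was preincubated with compound for 30 min at room temperature, then reacted with 1 mM GSH, 0.5 mM CHP, 0.5 mM NADPH and 100 nM glutathione reductase; NADPH fluorescence (340/450 nm) was read at 0 and 15 min.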

[3] = biological target: Phospholipid hydroperoxide glutathione peroxidase GPX4 (Homo sapiens) (UniProt P36969); assay: Primary qHTS Assay for Inhibitors of Recombinant Selenoprotein Glutathione Peroxidase 4 (GPX4) (AID 1845192); further: nearly all actives have a fitted effect of over 65% in size
Sequence of Phospholipid hydroperoxide glutathione peroxidase GPX4 (Homo sapiens) (P36969 whole entry, looked up): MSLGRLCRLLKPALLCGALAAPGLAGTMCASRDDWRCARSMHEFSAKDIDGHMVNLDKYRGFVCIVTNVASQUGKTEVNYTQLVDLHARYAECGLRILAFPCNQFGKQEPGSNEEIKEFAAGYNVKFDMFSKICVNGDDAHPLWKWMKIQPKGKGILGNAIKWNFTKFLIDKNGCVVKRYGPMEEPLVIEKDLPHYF
Summary of the method: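 GR-coupled readout: 100 nM GR, 1 mM GSH, 0.5 mM NADPH; NADPH fluorescence (ex 340/em 450 nm) read at t=0 and after 15 min RT. GPX4 200 nM, preincubated 30 min with compound; substrate 0.5 mM CHP.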

[4] = biological target: Luciferin 4-monooxygenase (Photinus pyralis) (UniProt P08659); assay: Primary firefly luciferase (FLuc) qHTS assay for identification of artifact compounds. (AID 1845220); further: nearly all actives have a fitted effect of over 60% in size
Summary of the method: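 qHTS, 15 min compound preincubation with substrate (10 uM luciferin, 10 uM ATP) at RT, then 10 nM FLuc; 5 min; luminescence; % inhibition vs no-enzyme/DMSO controls, 4-parameter Hill fit.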

[5] = Primary fluorescence-based thiol-reactive (MSTI) qHTS assay for identification of artifact compounds. (AID 1845221); further: potency means the concentration at half of the fitted maximal effect; nearly all actives have a fitted effect of over 65% in size
Summary of the method: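 Reactivity toward the thiol probe MSTI (4 uM) is scored by fluorescence at Ex/Em 525/598 nm after 1 h at room temperature. Acetyl-MSTI and MSTI define the activity scale.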

## CN1CCC(c2c[nH]c3ccc(O)cc23)CC1
[1]
  Potency: inactive
[2]
  Potency: inactive
[3]
  Potency: inactive

## CCCC[N+]1(C)C2CC(OC(=O)[C@H](CO)c3ccccc3)CC1C1OC12 (stereo partly specified)
[1]
  Potency: inactive
[2]
  Potency: inactive
[3]
  Potency: inactive

## CCOC(=O)c1ncn2c1[C@@H]1CCCN1C(=O)c1cc(OC)ccc1-2
[1]
  Potency: inactive
[2]
  Potency: inactive
[3]
  Potency: inactive

## c1ccc2c(c1)[I+]c1ccccc1-2
[1]
  Potency: inactive
[2]
  Potency: inactive
[3]
  Potency: inactive

## CCCN(CCC)[C@@H]1CCc2cccc(O)c2C1
[1]
  Potency: inactive
[2]
  Potency: inactive
[3]
  Potency: inactive

## O=C1C=CC(=O)C=C1
[1]
  Potency: inactive
[2]
  Potency: inactive
[3]
  Potency: inactive

## Clc1ccc(N2CC3CCC(C2)N3)nn1
[1]
  Potency: inactive
[2]
  Potency: inactive
[3]
  Potency: inactive

## C#CCN[C@H](C)Cc1ccccc1
[1]
  Potency: inactive
[2]
  Potency: inactive
[3]
  Potency: inactive

## C[C@]12Cc3cn4c(nc3C=C1CCC1C2CC[C@@]2(C)[C@H]1CC[C@@]2(O)C#N)nc1ccccc14 (stereo partly specified)
[1]
  Potency: inactive
[2]
  Potency: inactive
[3]
  Potency: inactive

## CC12NC(Cc3ccccc31)c1ccccc12 (stereo unspecified)
[1]
  Potency: inactive
[2]
  Potency: inactive
[3]
  Potency: inactive

## CC(C)(C)c1cc(C=C(C#N)C#N)cc(C(C)(C)C)c1O
[1]
  Potency: inactive
[2]
  Potency: inactive
[3]
  Potency: inactive

## OCc1cnc[nH]1
[1]
  Potency: inactive
[2]
  Potency: inactive
[3]
  Potency: inactive

## NCCc1ccc(S(=O)(=O)F)cc1
[1]
  Potency: inactive
[2]
  Potency: inactive
[3]
  Potency: inactive

## CC(N)[C@H](O)c1ccc(O)c(O)c1 (stereo partly specified)
[1]
  Potency: inactive
[2]
  Potency: inactive
[3]
  Potency: inactive

## NC(=O)COc1c(F)cc(SCCNS(=O)(=O)c2ccccc2)cc1F
[1]
  Potency: inactive
[2]
  Potency: inactive
[3]
  Potency: inactive

## C[C@@H]1O[C@@H](O[C@H]2C[C@@H](O)[C@]3(CO)[C@@H]4C(CC[C@]3(O)C2)[C@@]2(O)CC[C@H]([C@@H]3COC(=O)C3)[C@@]2(C)C[C@H]4O)[C@H](O)[C@H](O)[C@H]1O (stereo partly specified)
[1]
  Potency: inactive
[2]
  Potency: inactive
[3]
  Potency: inactive

## CN(C(=O)Cc1ccc(Cl)c(Cl)c1)C(CN1CCCC1)c1cccc(OCC(=O)O)c1 (stereo unspecified)
[1]
  Potency: inactive
[2]
  Potency: inactive
[3]
  Potency: inactive

## CO[C@H]1CC=C2CCN3CCC4=C(CC(=O)OC4)[C@]23C1
[1]
  Potency: inactive
[2]
  Potency: inactive
[3]
  Potency: inactive

## COc1ccc2[nH]c3c(c2c1)CCNC3
[1]
  Potency: inactive
[2]
  Potency: inactive
[3]
  Potency: inactive

## NC(N)=Nc1ccc2[nH]c3c(c2c1)C[C@@]1(O)[C@H]2Cc4ccc(O)c5c4[C@@]1(CCN2CC1CC1)[C@H]3O5
[1]
  Potency: inactive
[2]
  Potency: inactive
[3]
  Potency: inactive

## CN1CC[C@@]2(C)c3cc(O)ccc3N(C)C12 (stereo partly specified)
[1]
  Potency: inactive
[2]
  Potency: inactive
[3]
  Potency: inactive

## C[C@H](Cc1ccc2c(c1)OC(C(=O)O)(C(=O)O)O2)NC[C@H](O)c1cccc(Cl)c1
[1]
  Potency: inactive
[2]
  Potency: inactive
[3]
  Potency: inactive

## c1ccc2sc(SNC3CCCCC3)nc2c1
[2]
  Potency: 28.2 µM (active)

## N[C@@]1(C(=O)O)CC[C@@H](C(=O)O)C1
[1]
  Potency: inactive
[2]
  Potency: inactive
[3]
  Potency: inactive

## Nc1cc2c(ncn2CCOCP(=O)(O)O)c(=O)[nH]1
[1]
  Potency: inactive
[2]
  Potency: inactive
[3]
  Potency: inactive

## COc1ccc2[nH]cc(CCN)c2c1
[1]
  Potency: inactive
[2]
  Potency: inactive
[3]
  Potency: inactive

## CN1CCc2cc(O)cc3c2[C@H]1Cc1ccc(O)c(O)c1-3
[1]
  Potency: inactive
[2]
  Potency: inactive
[3]
  Potency: inactive

## CC(C)CCC(=O)O[C@H]1CC[C@H]2[C@@H]3CCC4=CC(=O)CC[C@]4(C)[C@H]3CC[C@]12C
[2]
  Potency: inactive

## CCCN(CCC)C1CCc2cccc(O)c2C1 (stereo unspecified)
[1]
  Potency: inactive
[2]
  Potency: inactive
[3]
  Potency: inactive

## CN1CCc2cccc(Cl)c2CC1
[1]
  Potency: inactive
[2]
  Potency: inactive
[3]
  Potency: inactive

## COc1ccc2c(c1)C13CCCCC1C(C2)N(C)CC3 (stereo unspecified)
[1]
  Potency: inactive
[2]
  Potency: inactive
[3]
  Potency: inactive

## CC(C)(O)[C@@H]1C2OC(=O)[C@@H]1[C@]1(O)C[C@H]3O[C@]34C(=O)O[C@H]2[C@]14C (tested in a mixture with another compound)
[1]
  Potency: inactive
[2]
  Potency: inactive
[3]
  Potency: inactive

## CN1CCC[C@@H]1Cc1c[nH]c2ccc(Nc3ncccc3[N+](=O)[O-])cc12
[1]
  Potency: inactive
[2]
  Potency: inactive
[3]
  Potency: inactive
[4]
  Potency: inactive
[5]
  Potency: 1.68 µM (active)

## N[C@@H](Cn1oc(=O)[nH]c1=O)C(=O)O
[1]
  Potency: inactive
[2]
  Potency: inactive
[3]
  Potency: inactive

## CCC(=O)O[C@@](Cc1ccccc1)(c1ccccc1)[C@@H](C)CN(C)C
[2]
  Potency: inactive

## CCCN(CCC)[C@H]1CCc2c(F)ccc(O)c2C1
[1]
  Potency: inactive
[2]
  Potency: inactive
[3]
  Potency: inactive

## CCCN1CCc2cccc3c2[C@H]1Cc1ccc(O)c(O)c1-3
[1]
  Potency: inactive
[2]
  Potency: inactive
[3]
  Potency: inactive

## C[C@H](N)CN1CCc2ccc(Br)cc21
[1]
  Potency: inactive
[2]
  Potency: inactive
[3]
  Potency: inactive

## N#C/C(=C/c1ccc(O)c(O)c1)C(N)=S
[1]
  Potency: inactive
[2]
  Potency: 14.3 µM (active)
[3]
  Potency: inactive

## Clc1cc(I)cc(Cl)c1NC1=NCCN1
[1]
  Potency: inactive
[2]
  Potency: inactive
[3]
  Potency: inactive

## NC(CCCCCP(=O)(O)O)C(=O)O (stereo unspecified)
[1]
  Potency: inactive
[2]
  Potency: inactive
[3]
  Potency: inactive

## NCC(CP(=O)(O)O)c1ccc(Cl)cc1 (stereo unspecified)
[1]
  Potency: inactive
[2]
  Potency: inactive
[3]
  Potency: inactive

## CC(=O)NBr
[1]
  Potency: inactive
[2]
  Potency: inactive
[3]
  Potency: inactive

## O=c1[nH]cc(N(CCCl)CCCl)c(=O)[nH]1
[2]
  Potency: inactive

## c1ccc2cc(CC3=NCCN3)ccc2c1
[1]
  Potency: inactive
[2]
  Potency: inactive
[3]
  Potency: inactive

## CCN1C[C@@]2(COC)C3[C@@H](OC)C4[C@@H]1C3([C@@H]1C[C@]3(O)[C@H](OC(=O)c5ccccc5)[C@@H]1[C@]4(OC(C)=O)[C@@H](O)[C@@H]3OC)[C@H](OC)C[C@H]2O
[1]
  Potency: inactive
[2]
  Potency: inactive
[3]
  Potency: inactive

## C[N+](C)(C)CC#CCOC(=O)Nc1cccc(Cl)c1
[1]
  Potency: inactive
[2]
  Potency: inactive
[3]
  Potency: inactive

## NC(Cc1cc(O)c(O)cc1O)C(=O)O (stereo unspecified)
[1]
  Potency: 3.98 µM (active)
[2]
  Potency: inactive
[3]
  Potency: inactive

## NCCCP(=O)(O)O
[1]
  Potency: inactive
[2]
  Potency: inactive
[3]
  Potency: inactive

## CC(N)Cc1c[nH]c2ccc(O)cc12 (stereo unspecified)
[1]
  Potency: inactive
[2]
  Potency: inactive
[3]
  Potency: inactive

## NCC(O)c1cc(O)c(O)cc1F (stereo unspecified)
[1]
  Potency: inactive
[2]
  Potency: inactive
[3]
  Potency: inactive

## CCCN1CCc2cc(O)cc3c2[C@H]1Cc1ccc(O)c(O)c1-3
[1]
  Potency: inactive
[2]
  Potency: inactive
[3]
  Potency: inactive

## CC1(C(=O)O)C2CCC(O2)C1(C)C(=O)O (stereo unspecified)
[1]
  Potency: inactive
[2]
  Potency: inactive
[3]
  Potency: inactive

## C=CCN1CCC23c4c5ccc(O)c4O[C@H]2C(=O)CC[C@@]3(O)C1C5 (stereo partly specified)
[1]
  Potency: inactive
[2]
  Potency: inactive
[3]
  Potency: inactive

## O=[N+]([O-])c1cc(I)c(O)c(I)c1
[2]
  Potency: inactive

## NC(=O)c1ccc(OCC(O)CN2CC=C(c3ccc(F)cc3)CC2)cc1 (stereo unspecified)
[1]
  Potency: inactive
[2]
  Potency: inactive
[3]
  Potency: inactive

## CN(N=O)c1cc(O)ccc1O
[1]
  Potency: inactive
[2]
  Potency: inactive
[3]
  Potency: inactive

## COc1ccc(CNC(=O)/C=C/c2ccc3[nH]cc(CCN(C)C)c3c2)cc1
[1]
  Potency: inactive
[2]
  Potency: inactive
[3]
  Potency: inactive

## Cc1[nH]c2ccc(O)cc2c1CCN
[1]
  Potency: inactive
[2]
  Potency: inactive
[3]
  Potency: inactive

## O=[N+]([O-])c1ccccc1
[2]
  Potency: inactive
[3]
  Potency: inactive

## C=CC[C@]1(O)CC[C@H]2[C@@H]3CCC4=CCCC[C@@H]4[C@H]3CC[C@@]21C
[2]
  Potency: inactive
[3]
  Potency: inactive

## O=C1OC2(c3cc(Br)c(O)cc3Oc3c2cc(Br)c(O)[c]3[Hg])c2ccccc21 (stereo unspecified)
[2]
  Potency: inactive

## O=C(O)C(Cl)(Cl)Cl
[2]
  Potency: inactive
[3]
  Potency: inactive
